Compounds without any hit were thinned out: in the full panel of roughly 83,000, 20% have a hit.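 Negative percent growth values reflect cell death: -40 means 40% of the cells present at the start died, and -100 means all died.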 Unmarked numbers belong to inactive results. The source made the active and inactive calls. The calls were made as follows: active = growth percent below 10; inactive = the rest.

The subject of one assay is SK-MEL-2 melanoma. Kind of assay: NCI-60 one-dose screen, 48 h (100 = growth as untreated, 0 = no growth, -100 = all killed). To be noted: 10 µM unless noted.
For `N#Cc1c(-c2ccccc2Cl)cc(-c2c[nH]c3ccccc23)[nH]c1=O`, the growth was 49%.
Still for that read-out and setting: to `CN1CCN(/C(=N\c2sc(-c3ccccc3)nc2-c2ccccc2)c2ccccc2)CC1` belongs 115%; to `COc1ccc(-c2cc(C(=O)NCc3ccccc3)nn2-c2ccc(S(C)(=O)=O)cc2)cc1OC`, 119%; to `O=C(COc1ccc(NC(=O)Nc2ccc(Cl)c(Cl)c2)cc1)N=Nc1c(O)[nH]c2ccc(Cl)cc12`, -64.9% (active).
For `C=C1CC[C@@H]2[C@]3(C)COC(c4cn(-c5ccccc5)nc4-c4ccccc4)O[C@@H]3CC[C@@]2(C)[C@@H]1C/C=C1/C(=O)OC[C@H]1O` (stereo partly specified), the growth was -81.1% (active).
On the same count and under the same terms, to `CC(=O)Nc1cccc(-c2nc3cc(-c4ccc(O)cc4)ccc3n2C)c1` belongs 52.6%; to `O=C(/C=C/c1ccc(-c2ccccc2)cc1)c1nc2ccccc2n1Cc1ccc(F)cc1`, 56.6%; to `Cc1cc2nc3c4ccccc4n(CCNCCN(C)C)c3nc2cc1C`, 25.4%.
Still for that read-out and setting: to `c1ccc(-c2csc(Nc3cccc(Nc4nc(-c5ccccc5)cs4)c3)n2)cc1` belongs 64.9%; to `O=C(N/N=C/c1ccc(-c2ccc(O)cc2)s1)c1[nH]c2ccc(Br)cc2c1-c1ccccc1`, -4.17% (active).
Still for that read-out and setting: the result for `COCOc1cc2c(=O)c(C)c(C(=O)N[C@@H](Cc3ccccc3)C(O)C(=O)NCc3ccccc3)oc2cc1OC` (stereo partly specified) reads -2.79% (active); that for `COc1cc2oc(-c3cccc(C(=O)Nc4ccc(Cl)cc4)c3)cc(=O)c2c(OCCNC(=O)[C@@H](N)CCC(=O)O)c1OC`, 104%.
Consider `Cn1cc(-c2nc(N)nnc2-c2c[nH]c3ccc(Br)cc23)c2cccnc21`, for which the growth is 30.5%.
On the same count and under the same terms, to `O=C1c2c(c3c4cc(F)ccc4oc3c3[nH]c4ccc(Br)cc4c23)C(=O)N1O` belongs 5.56% (active).
Consider `CCCCNC(=S)Nc1ccc(OCc2nc3ccccc3[nH]2)cc1`, for which the growth is 69.1%.
On the same count and under the same terms, to `COc1cc(-c2ccc(/C=N/NC(=O)c3[nH]c4ccc(Br)cc4c3-c3ccccc3)s2)cc(OC)c1OC` belongs 104%; to `C=C1CC[C@@H]2[C@]3(C)COC(c4cn[nH]c4-c4ccc(C)cc4)O[C@@H]3CC[C@@]2(C)[C@@H]1C/C=C1/C(=O)OCC1O` (stereo partly specified), 51.4%; to `COc1cc2c(c(OC)c1OC)C(=O)CC(c1cccc(NC(=O)c3cc(N)ccc3Cl)c1)O2` (stereo unspecified), 32.7%.
Still for that read-out and setting: the result for `COc1cc2c(c(OC)c1OC)C(=O)CC(c1cccc(NC(=O)c3cccc(NC(=O)[C@H](C)NC(=O)OC(C)(C)C)c3)c1)O2` (stereo partly specified) reads 50.9%; that for `C=C1CCC2C3(C)COC(c4cc(F)cc(F)c4)OC3CCC2(C)C1CC(O)C1=CCOC1=O` (stereo unspecified), 57.2%; that for `O=C(/C=C/c1ccc(O)c(O)c1)NC1CCOC1O` (stereo unspecified), 113%.
The same measure, in the same setting: the result for `C/C(=N\N=C1/C(=O)Nc2ccc(Cl)cc21)c1ccc2c(c1)Nc1ccccc1S2` reads -13.6% (active); that for `CC(C)CCNC(=O)N/C(N)=N/c1nc2ccccc2s1`, 86.4%; that for `OCNc1ccc(-n2cnc3cc(-c4ccc(O)cc4)ccc32)cc1C(F)(F)F`, 21.7%.
Take `C=C1CCC2C3(C)COC(c4ccc(F)cc4)OC3CCC2(C)C1C/C=C1/C(=O)OCC1O` (stereo unspecified): the growth is -63.2% (active).
Same read-out and setting: the result for `O=c1[nH]n(C(=S)N/N=C/c2ccccc2Cl)c(=O)c2ccccc12` reads -33% (active).
Still for that read-out and setting: to `N#Cc1c(-c2cccc(Cl)c2Cl)cc(-c2ccc3ccccc3c2)[nH]c1=O` belongs 126%.
Same read-out and setting: to `Clc1cccc(Cl)c1/C=C/c1cc(/C=C/c2ccc(Br)cc2)c2ccccc2n1` belongs 123%; to `CC(C)c1ccc2c(N)c(C(=O)Nc3ccc(C(F)(F)F)cn3)sc2n1`, 77.6%; to `CCN(CC)C(=O)N/C(N)=N/c1nc2ccccc2s1`, 65.5%.
Regarding `O=C(COc1ccc(NC(=O)Nc2ccc(Cl)c(Cl)c2)cc1)N=Nc1c(O)[nH]c2ccc([N+](=O)[O-])cc12`, the growth was 48.7%.
For the compound `Cc1cc2c(cc1Cl)C(=O)/C(=C/c1ccc(F)cc1)O2`, the growth is 122%.
For the compound `CCCCOc1ccc(NC(=O)c2sc3nc(C)ccc3c2N)cc1`, the growth is 49.2%.
Same read-out and setting: to `O=C1Nc2cc(Cl)ccc2/C1=C/c1cccc(OCc2ccccn2)c1` belongs 41%; to `NS(=O)(=O)c1ccc(N=Nc2c(O)n(CC(=O)Nc3ccccc3Cl)c3ccccc23)cc1`, 9.55% (active).
Same read-out and setting: to `O=C(Nc1cccc(-n2cnc3cc(-c4ccc(O)cc4)ccc32)c1)C1CC1` belongs 58.4%; to `C=C1CC[C@@H]2[C@]3(C)COC(c4cn[nH]c4-c4ccc(OC)cc4)O[C@@H]3CC[C@@]2(C)[C@@H]1C/C=C1/C(=O)OCC1O` (stereo partly specified), -42.2% (active).
Still for that read-out and setting: the result for `CC(=O)Nc1ccc(-c2cn(-c3cccc(C(=O)Nc4ccc(N5CCN(C)CC5)cc4)c3)nn2)cn1` reads 92.5%.

A further assay deals with EKVX NSCLC. The assay is described as above. To be noted: 10 µM unless noted.
`N#Cc1c(-c2ccccc2Cl)cc(-c2c[nH]c3ccccc23)[nH]c1=O`: the growth is 68.1%.
Same read-out and setting: to `CN1CCN(/C(=N\c2sc(-c3ccccc3)nc2-c2ccccc2)c2ccccc2)CC1` belongs 81.3%; to `COc1ccc(-c2cc(C(=O)NCc3ccccc3)nn2-c2ccc(S(C)(=O)=O)cc2)cc1OC`, 97.5%.
Still for that read-out and setting: to `O=C(COc1ccc(NC(=O)Nc2ccc(Cl)c(Cl)c2)cc1)N=Nc1c(O)[nH]c2ccc(Cl)cc12` belongs 7.69% (active); to `C=C1CC[C@@H]2[C@]3(C)COC(c4cn(-c5ccccc5)nc4-c4ccccc4)O[C@@H]3CC[C@@]2(C)[C@@H]1C/C=C1/C(=O)OC[C@H]1O` (stereo partly specified), -63.5% (active).
On the same count and under the same terms, the result for `CC(=O)Nc1cccc(-c2nc3cc(-c4ccc(O)cc4)ccc3n2C)c1` reads 35.1%; that for `O=C(/C=C/c1ccc(-c2ccccc2)cc1)c1nc2ccccc2n1Cc1ccc(F)cc1`, 34.4%.
For `Cc1cc2nc3c4ccccc4n(CCNCCN(C)C)c3nc2cc1C`, the growth was 73.2%.
Same read-out and setting: the result for `c1ccc(-c2csc(Nc3cccc(Nc4nc(-c5ccccc5)cs4)c3)n2)cc1` reads 37.7%; that for `O=C(N/N=C/c1ccc(-c2ccc(O)cc2)s1)c1[nH]c2ccc(Br)cc2c1-c1ccccc1`, 12.3%; that for `COCOc1cc2c(=O)c(C)c(C(=O)N[C@@H](Cc3ccccc3)C(O)C(=O)NCc3ccccc3)oc2cc1OC` (stereo partly specified), 78.4%.
Same read-out and setting: the result for `COc1cc2oc(-c3cccc(C(=O)Nc4ccc(Cl)cc4)c3)cc(=O)c2c(OCCNC(=O)[C@@H](N)CCC(=O)O)c1OC` reads 70.8%; that for `Cn1cc(-c2nc(N)nnc2-c2c[nH]c3ccc(Br)cc23)c2cccnc21`, 67.4%; that for `O=C1c2c(c3c4cc(F)ccc4oc3c3[nH]c4ccc(Br)cc4c23)C(=O)N1O`, 76.5%.
On the same count and under the same terms, to `CCCCNC(=S)Nc1ccc(OCc2nc3ccccc3[nH]2)cc1` belongs 62.3%; to `COc1cc(-c2ccc(/C=N/NC(=O)c3[nH]c4ccc(Br)cc4c3-c3ccccc3)s2)cc(OC)c1OC`, 73.7%; to `C=C1CC[C@@H]2[C@]3(C)COC(c4cn[nH]c4-c4ccc(C)cc4)O[C@@H]3CC[C@@]2(C)[C@@H]1C/C=C1/C(=O)OCC1O` (stereo partly specified), 12.9%.
Turning to `COc1cc2c(c(OC)c1OC)C(=O)CC(c1cccc(NC(=O)c3cc(N)ccc3Cl)c1)O2` (stereo unspecified), the growth was 78.7%.
On the same count and under the same terms, to `COc1cc2c(c(OC)c1OC)C(=O)CC(c1cccc(NC(=O)c3cccc(NC(=O)[C@H](C)NC(=O)OC(C)(C)C)c3)c1)O2` (stereo partly specified) belongs 93.3%.
Still for that read-out and setting: to `C=C1CCC2C3(C)COC(c4cc(F)cc(F)c4)OC3CCC2(C)C1CC(O)C1=CCOC1=O` (stereo unspecified) belongs 83.3%.
On to `O=C(/C=C/c1ccc(O)c(O)c1)NC1CCOC1O` (stereo unspecified), for which the growth is 97.1%.
On to `C/C(=N\N=C1/C(=O)Nc2ccc(Cl)cc21)c1ccc2c(c1)Nc1ccccc1S2`, for which the growth is 12.6%.
`CC(C)CCNC(=O)N/C(N)=N/c1nc2ccccc2s1`: the growth was 28.3%.
Same read-out and setting: the result for `OCNc1ccc(-n2cnc3cc(-c4ccc(O)cc4)ccc32)cc1C(F)(F)F` reads 34.7%.
With `C=C1CCC2C3(C)COC(c4ccc(F)cc4)OC3CCC2(C)C1C/C=C1/C(=O)OCC1O` (stereo unspecified), the growth is 5.53% (active).
The same measure, in the same setting: to `O=c1[nH]n(C(=S)N/N=C/c2ccccc2Cl)c(=O)c2ccccc12` belongs -35.4% (active); to `N#Cc1c(-c2cccc(Cl)c2Cl)cc(-c2ccc3ccccc3c2)[nH]c1=O`, 49%; to `Clc1cccc(Cl)c1/C=C/c1cc(/C=C/c2ccc(Br)cc2)c2ccccc2n1`, 89.8%.
On the same count and under the same terms, to `CC(C)c1ccc2c(N)c(C(=O)Nc3ccc(C(F)(F)F)cn3)sc2n1` belongs 26.4%; to `CCN(CC)C(=O)N/C(N)=N/c1nc2ccccc2s1`, 15.3%.
Same read-out and setting: the result for `O=C(COc1ccc(NC(=O)Nc2ccc(Cl)c(Cl)c2)cc1)N=Nc1c(O)[nH]c2ccc([N+](=O)[O-])cc12` reads 85.6%; that for `Cc1cc2c(cc1Cl)C(=O)/C(=C/c1ccc(F)cc1)O2`, 90.8%; that for `CCCCOc1ccc(NC(=O)c2sc3nc(C)ccc3c2N)cc1`, 6.14% (active).
Regarding `O=C1Nc2cc(Cl)ccc2/C1=C/c1cccc(OCc2ccccn2)c1`, the growth is 15%.
The same measure, in the same setting: to `NS(=O)(=O)c1ccc(N=Nc2c(O)n(CC(=O)Nc3ccccc3Cl)c3ccccc23)cc1` belongs 38.1%.
Turning to `O=C(Nc1cccc(-n2cnc3cc(-c4ccc(O)cc4)ccc32)c1)C1CC1`, the growth is 44.4%.
The same measure, in the same setting: the result for `C=C1CC[C@@H]2[C@]3(C)COC(c4cn[nH]c4-c4ccc(OC)cc4)O[C@@H]3CC[C@@]2(C)[C@@H]1C/C=C1/C(=O)OCC1O` (stereo partly specified) reads -59.8% (active); that for `CC(=O)Nc1ccc(-c2cn(-c3cccc(C(=O)Nc4ccc(N5CCN(C)CC5)cc4)c3)nn2)cn1`, 80.9%.

Source of the values: PubChem BioAssay (NCI).
